FH mod – Identification of activators of human fumarate hydratase by quantitative high-throughput screening; Potency, µM (doses to about 79.9 µM), without a hit: at the top dose activity change, negative = inhibition, hits mostly inhibitors; 54,000 tested, 0.22% active; AID 1347055, 2019; Fumarate hydratase, mitochondrial (Homo sapiens), P07954; FH coupled MDH/diaphorase resazurin fluorescence, 15 min; also: potency is read from the fitted curve at half-maximal effect; % is scaled to controls: 0 for no effect and ±100 for the full control effect; the screen sought activators but most active calls are inhibition curves; nearly all actives have a fitted effect of over 45% in size
B2AR arrestin ag – qHTS assay of beta-arrestin-biased ligands of beta2-adrenergic receptor: NCGC Sytravon Library Screen; Potency, µM (highest dose often 46.1 µM), most hits filed as activators; 44,000 tested, under 10 active; Beta-2 adrenergic receptor (Homo sapiens), P07550; HTLA Tango cells, beta-arrestin recruitment, luciferase luminescence, 18 h;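 also: potency is read from the fitted curve at half-maximal effect; 0% = DMSO and full agonism = EC100 isoproterenol or metaproterenol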
Target sequence (P07550 whole entry, looked up): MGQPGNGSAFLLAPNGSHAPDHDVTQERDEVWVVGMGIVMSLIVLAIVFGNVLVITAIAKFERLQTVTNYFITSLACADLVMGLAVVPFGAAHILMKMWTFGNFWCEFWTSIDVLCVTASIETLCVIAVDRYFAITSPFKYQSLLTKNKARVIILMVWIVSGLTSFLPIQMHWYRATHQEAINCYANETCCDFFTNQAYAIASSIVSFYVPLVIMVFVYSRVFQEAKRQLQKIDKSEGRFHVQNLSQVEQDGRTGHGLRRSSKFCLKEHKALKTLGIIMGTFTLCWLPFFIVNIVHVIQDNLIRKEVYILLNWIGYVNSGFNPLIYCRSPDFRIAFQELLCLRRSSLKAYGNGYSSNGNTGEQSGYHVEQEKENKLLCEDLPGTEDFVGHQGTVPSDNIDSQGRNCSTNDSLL
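First, Tango cells carrying beta2-AR and beta-arrestin fusions received compound up to 46 microM. After 18 hr at 37 degrees C, luciferase substrate was added for 15 minutes, then luminescence gave %Activity for curve fitting.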
GALK inhibitor – qHTS Assay for Inhibitors of Human Galactokinase (GALK): NCGC Sytravon Library Screen; 44,000 tested, under 10 active; Potency, µM (doses to about 57.5 µM), for inactives: at the top dose activity, negative = inhibition, actives largely listed as inhibitors; recombinant GALK, Kinase-Glo ATP luminescence, 1 h;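 also: plate controls were full GALK reaction for no effect and reaction lacking GALK for full effect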
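5 nM GALK; 35 uM ATP; 100 uM D-galactose; 20 mM HEPES pH 8.0, 5 mM MgCl2, 60 mM NaCl, 1 mM DTT, 0.01% BSA; 1 h RT; Kinase-Glo Plus luminescence.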
PTAP-TSG101 blk – qHTS Validation Assay for Inhibitors of HIV-1 Budding by Blocking the Interaction of PTAP/TSG101: Sytravon Library Screen; 44,000 tested, under 10 active; Potency, µM (highest dose often 115 µM), usual class: inhibitors; AID 1347069, 2019; Fluorescence polarization, FITC-PTAP peptide/Tsg101, 20 min; also: potency is read from the fitted curve at half-maximal effect; 0% is about no effect
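Read-out is FITC fluorescence polarization. Compounds were added to Tsg101 binding domain (10 uM final), then FITC-PTAP peptide (50 nM final), 20 min at r.t. Total S+P intensity flags fluorescent compounds.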
DRV1 agonist – qHTS for Agonists of Human Resolvin D1 Receptor DRV1; CHO-K1 GPR32 beta-arrestin PathHunter luminescence, 90 min; zero percent set by DMSO-only wells; 48,000 tested, 2.5% active; activation, % at 76.9 µM; AID 1346428, 2018;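 active = activation of at least 60% and not above a set upper limit, about 1 call in 100 departs from these limits; inconclusive = activation of 40% to 60%, or above that upper limit; inactive = activation under 40%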; also: 0% is about no effect
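PathHunter beta-arrestin recruitment in CHO-K1 cells stably expressing ProLink-tagged GPR32. Cells were exposed to compound for 90 min at 37 C, then chemiluminescence was read after 1 h detection at ambient temperature; DMSO served as basal control.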
GALC G270D act – A Novel Cell-Based Assay to Identify Small Molecules for B -Galactocerebrosidase; P54803; 145M-Twi-hGALC-G270D cells (Twitcher mouse brain line with human GALC G270D), HMU-beta-Gal fluorescence, 48 h; Potency, µM (titrated, usually from 57.5 µM), actives largely listed as activators; 45,000 tested, 0.1% active; AID 1159614, 2016; also: potency is read from the fitted curve at half-maximal effect; 0% is about no effect; nearly all actives have a fitted effect of over 65% in size
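Live 145M-Twi cells (Twitcher mouse brain-derived, GALC-null) stably expressing human GALC-G270D, with a wild-type GALC line, were compound-treated. Residual GALC activity was then read as fluorescence from 0.1 mM final HMU-β-gal at pH 5.2; higher signal means activation.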
Active calls of the source: *; i = inactive; ? = inconclusive; / = no result shown; ! = not active in a repeat; [ ] = remark or other dose. Most compounds without a hit are left out; they make up all but 2.8% or so of the library. Unless noted, calls follow the shape of the dose curve; as a rule, active = well fitted curve in the direction sought with a large enough effect; inconclusive = small, poorly fitted or top-dose-only effect, or another doubt; inactive = no such curve, though single readings can be large; an effect the other way counts as inactive or inconclusive.

SMILES	FH mod	B2AR arrestin ag	GALK inhibitor	PTAP-TSG101 blk	DRV1 agonist	GALC G270D act
Cc1ccc(Cl)c(Nc2ccccc2C(=O)O)c1Cl	?	/	/	/	103*!	i
Cc1ccc(Nc2nc(N)nc(CSc3nc4ccccc4s3)n2)cc1	-21%	i	0%	i	83*	i
CCN(CC)S(=O)(=O)c1ccc2c(c1)N(CC(=O)NCCCN1CCN(c3cc(Cl)ccc3C)CC1)C(=O)CO2	-11%	i	0%	i	78*	i
CN1CCCN(C(=O)c2cccc(-c3ccc(/C=C4\C(=O)Nc5ccc(Cl)cc54)o3)c2)CC1	-29%	/	/	/	/	/
CC(C)=CCC[C@](C)(O)[C@H]1CC[C@]2(C)[C@@H]1[C@H](O)CC1[C@@]3(C)CC[C@H](O)C(C)(C)[C@@H]3[C@@H](O[C@@H]3O[C@H](CO)[C@@H](O)[C@H](O)[C@H]3O[C@@H]3O[C@H](CO)[C@@H](O)[C@H](O)[C@H]3O)C[C@]12C (some centres undefined)	-1%[20.6 µM]	/	/	/	/	/
COc1ccc(-n2ccnc(NCc3ccccc3Cl)c2=O)cc1OC	8%	i	-3%	i	6	i
Cc1ccc(CNC(=O)c2ccc(-c3nc(CS(=O)(=O)c4ccc(C)cc4)c(C)o3)cc2)cc1	?	i	2%	i	110*	?
O=C(COc1ccccc1)NC1CC(=O)N(c2ccc3c(c2)OCCO3)C1 (centres undefined)	2%	i	-1%	i	-1	i
CCC(=O)N1CCc2cc(S(=O)(=O)NCc3ccc(C)cc3)ccc21	-4%	i	-9%	i	18	i
Cc1ccc(-n2c(C)cc(/C=C(\C#N)C(=O)Nc3ccc(C)c(C)c3)c2C)cc1	-8%	i	0%	i	12	i
COC1=C(OC)C(=O)C(CCCCCCCCCCO)=C(C)C1=O	19µM*	/	/	/	46	i
CC(=O)c1c(C)cccc1O[C@@H]1O[C@H](CO)[C@@H](O)[C@H](O)[C@H]1O	-3%[53.3 µM]	/	/	/	/	/
COc1ccc(NS(=O)(=O)c2ccc3c(c2)[C@H]2C=CC[C@H]2[C@@H](c2ccc(C(=O)O)cc2)N3)cc1	35µM*	i	?	i	-10	i
CC(=O)CC(=O)Nc1ccc(Cl)c(C(F)(F)F)c1	2%	/	/	/	/	/
Cc1ccccc1CSc1nc2c(sc3ccccc32)c(=O)n1CCCOC(C)C	-29%	i	-6%	i	21	i
CN1CCN(c2ccc(Nc3cc(-c4cccc(-n5ccc6cc(C7CC7)cc(F)c6c5=O)c4CO)cn(C)c3=O)nc2)CC1	21%	/	/	/	/	/
COc1ccccc1/C=C/c1nc(C#N)c(N2CCN(C)CC2)o1	-18%	i	2%	i	-8	28µM*
CCC(Oc1ccccc1)C(=O)N1CCN(Cc2cc(=O)n3nc(-c4cccc(C)c4)sc3n2)CC1 (centres undefined)	1%	i	1%	i	61*	i
C=C(C)[C@@H]1CC[C@](C)(O)[C@@H](OC(=O)c2ccccc2)C1	3%	/	/	/	/	/
CCCCC(CC)CNC(=O)CCCc1nnc2n(CCC)c(=O)c3sccc3n12 (centres undefined)	-10%	i	1%	i	80*	i
Cc1c(C(=O)OC2CCCCCC2)[nH]c2c1C(=O)CC(c1ccc(Cl)cc1)C2 (centres undefined)	5%	i	2%	i	-6	i
CC1OC(OC2C(O)C(OC3CCC4(C)C(CCC5(C)C4CC=C4C6CC(C)(COC7OC(CO)C(O)C(O)C7O)CC(O)C6(C)CCC45C)C3(C)C)OC(C(=O)O)C2O)C(O)C(O)C1OC1OCC(O)C(O)C1O (centres undefined)	-3%[20.6 µM]	/	/	/	/	/
CC(C)(C)C1CCc2c(sc(NC(=O)Cn3nnc(-c4ccccc4Cl)n3)c2C#N)C1 (centres undefined)	?	i	3%	i	89*	i
C=Cc1ccc(Cn2c(C(=O)O)c(CNCc3cccs3)c3ccc(C)cc32)cc1	?	i	1%	i	96*	i
CC(C)CN(CC(C)C)S(=O)(=O)c1ccc(C(=O)Nc2sc3c(c2C(N)=O)CC(C)(C)NC3(C)C)cc1	3%	i	-2%	i	-13	i
SMILES	FH mod	B2AR arrestin ag	GALK inhibitor	PTAP-TSG101 blk	DRV1 agonist	GALC G270D act
CCOc1ccccc1C(=O)Nc1cc2c(cc1N1CCCCC1)n(C)c(=O)n2C	/	i	2%	i	70*	/
CCSc1nn(CC(=O)Nc2ccc(C(=O)OC)cc2)c(N)c1S(=O)(=O)c1ccc(C)cc1	?	i	-2%	i	11	i
CCN1CCN(Cc2ccc(Nc3ncc(F)c(-c4cc(F)c5nc(C)n(C(C)C)c5c4)n3)nc2)CC1	-2%	/	/	/	/	/
CC(C)OCCCn1c(SCC(N)=O)nc2c(sc3ccccc32)c1=O	-6%	i	-2%	i	115*	i
Oc1cccc(Nc2ncnc3sc4c(c23)CCCC4)c1	7%	i	?	i	66*	i
COc1ccc(NC(=O)c2ccc3oc(=O)c(S(=O)(=O)c4ccc(F)cc4)cc3c2)cc1OC	-12%	i	0%	i	-2	i
COc1ccc(-n2c(SCC#N)nc3sc4c(c3c2=O)CCCC4)cc1	3%	/	/	/	/	/
CCCCn1c(NCc2ccc(OC)cc2O)nc2ccccc21	-24%	i	3%	i	70*	i
CCOC(=O)C(Cc1ccccc1)NC(=O)Cn1nnc(-c2ccc(C)cc2)n1 (centres undefined)	-8%	?	-16%	i	62*	i
CNS(=O)(=O)c1ccc2c(c1)/C(=C/c1[nH]c3c(c1CCCN1CCN(C)CC1)CCCC3)C(=O)N2	26%	/	/	/	/	/
CCOC(=O)c1c(NC(=O)c2ccc(S(=O)(=O)N3CCC(C)CC3)cc2)sc2c1CCN(C(C)C)C2	-10%	i	2%	i	78*	i
COc1ccc(CCNC(=O)CCc2c(C)nc3cc(-c4ccccc4)nn3c2C)cc1OC	2%	i	0%	i	70*	i
CCCCNc1nc2c(c(=O)n(C)c(=O)n2C)n1CC(O)COc1ccccc1C (centres undefined)	-7%	i	2%	i	67*	i
Cc1ccccc1OCc1cc(=O)n2c(-c3ccccc3)csc2n1	1%	i	-1%	i	32	i
N=C(N)c1ccc2nc(-c3cc(CC(=O)NC(CC(=O)O)C(=O)O)cc(-c4cc(S(N)(=O)=O)ccc4O)c3O)[nH]c2c1 (centres undefined)	23%	/	/	/	/	/

Screening data from PubChem BioAssay.
